Pf Dd2 inh – inhibitors of Plasmodium falciparum Dd2 growth; P. falciparum Dd2 growth, SYBR Green, 72 h; Potency, µM (titrated, usually from 28.9 µM), usual class: inhibitors; hit rate 4.3% among 120,000; AID 1347417; active = well fitted inhibition curve with a large enough effect; note: nearly all actives have a fitted effect of over 65% in size
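Readout: SYBR Green fluorescence, 485 nm excitation, 535 nm emission, after ~16 h lysis at 37C. Before that, Dd2-infected red cells (2.5% hematocrit) grew 72 h with compound, 29 uM top final concentration.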
Large screens that a line does not name were inactive. Shown is part of a subset that was picked to be rich in hits.

COc1ccc(-c2nnc(C[C@@H]3C[C@@H](C(C)C)[C@H](CN(C)CCC#N)C=C3C)o2)cc1	Pf Dd2 inh 7.94µM
O=C(NC1CC(=O)N(Cc2ccc(F)cc2)C1)c1ccn[nH]1 (stereo not given)	none
CCc1nnc(SCC(=O)Nc2ccc(OC)c(OC)c2)c2cc3occc3n12	none
CCCOC(=O)c1c(NC(=O)c2nc3ncccn3n2)sc(C(=O)OCC)c1C	Pf Dd2 inh 2.8µM
CCn1cc(CN2CCn3c(nnc3[C@@H]3C[C@@H](O)CN3Cc3cccnc3)C2)c(C)n1	none
O=C(c1ccccn1)N1CCC(N2CC(OCC3CC3)C23CCOCC3)CC1 (stereo not given)	none
COCCN1C(=O)[C@H]2CN(Cc3ccc(OC)c(Br)c3)C[C@H]2C1=O	none
O=C(O)[C@@H]1CN(Cc2ccccc2)C[C@@H]1C(=O)N1CCSCC1	none
COc1ccc(CNC(=O)c2cc3c(n2C)CCN(Cc2ccc(F)cc2)C3)cc1	none
COc1ccc(CCNC(=O)C2CC(=O)N(CCc3ccccc3)C2)cc1OC (stereo not given)	none
CCc1ccc(Nc2ncnc3sc4c(c23)CCCC4)cc1	none
CCNC(=O)[C@@H]1C[C@@H](NC(=O)CN2CCOCC2)CN1Cc1ccc(C)o1	none
O=C(NCc1csc(-c2cnccn2)n1)[C@H]1CCC[C@H](O)C1	none
COC1CN(C2CCN(C(=O)Cc3ccccc3)CC2)C12CCOCC2 (stereo not given)	none
C[C@@H](NC(=O)c1ccc2c(c1)OCO2)c1onc(-c2cccnc2)c1C(=O)O	none
Cc1ccc(NC(=O)Cn2cc(C(=O)c3ccco3)c3ccccc32)c(C)c1	none
CC(NC(=O)c1cc2sccc2n1Cc1ccc(F)cc1)c1ccccc1 (stereo not given)	none
CCOC(=O)c1ccc(NC(=O)c2c(NCc3cc(OC)c(OC)cc3OC)sc3c2CCCC3)cc1	Pf Dd2 inh 13µM
O=C1CC(c2noc(-c3ccccc3Cl)n2)CN1c1ccc(F)cc1 (stereo not given)	none
CC1CCN(S(=O)(=O)c2cn(CC(=O)Nc3ccc(F)cc3)c(=O)c3ccccc23)CC1	none
Cc1nn(-c2ccc(F)cc2)c(Oc2ccc(F)cc2F)c1CCC(=O)NCc1ccco1	none
COc1cc2nc(SCC(=O)Nc3ccc(F)cc3)n3nc(CCn4c(C)nc5ccccc54)nc3c2cc1OC	none
COc1ccc(C2(C(=O)NCCc3ncc(C)n3C3CC3)CC2)cc1	Pf Dd2 inh 2.5µM
COc1cccc(CNC(=O)N2CCC(N3CC4CC(C3)[C@H]3CCCC(=O)N3C4)CC2)c1 (stereo not given in full)	none
c1ccc2c(CN3CC(Oc4ccc5c(c4)OCO5)C3)cccc2c1	none
c1ccc(CN2CCC(N3CC(OCC4CC4)C34CCOCC4)CC2)cc1 (stereo not given)	Pf Dd2 inh 5.6µM
CC(C)CN1CC[C@H](c2nc3ccccc3n2C)C1	none
Cc1ccc2nc(Cl)c3cc(C(=O)NCCCN(C)Cc4ccccc4)sc3c2c1	Pf Dd2 inh 7.9µM
O=C(c1ccc2c(c1)CCN2S(=O)(=O)c1ccccc1)N1CCN(c2ccccc2F)CC1	none
CCN(CCCNC(=O)c1cc2c(=O)n(C)c3ccccc3c2s1)Cc1ccccc1	Pf Dd2 inh 5µM
CC(C)NC(=O)O[C@@H]1CC[C@]2(C)C(CC[C@@H](O)[C@H]2CC(=O)NCc2ccco2)[C@]1(C)CO (stereo not given in full)	none
CN(C)Cc1cc(CC2(NCc3cc4ccccc4o3)COC2)no1	none
O=C([C@H]1CCCN1)N1CCC2(CC1)Nc1ccccc1NC2=O	none
CN(CC1CCN(CCc2ccc(F)cc2)CC1)C1CCN(Cc2cccnc2)CC1	Pf Dd2 inh 6.3µM
O=C1[C@@H]2C[C@@H](CN2C(=O)c2cncnc2)Oc2ccccc2N1Cc1ccccn1	none
COCCc1noc(C2CN(S(=O)(=O)c3ccc(C#N)cc3)C2)n1	none
CC(=O)N1CCC2(CC1)CN(C(=O)c1ccc3[nH]ccc3c1)Cc1ccccc1O2	Pf Dd2 inh 10µM
CCC(C)N1Cc2cc(NC(=O)Cc3cccc(OC)c3)ccc2OCC1=O (stereo not given)	none
Cc1cccc(-c2ccccc2CN)c1	Pf Dd2 inh 10µM
COc1cccc(CN2C(=O)OC3(CCN(C(C)=O)CC3)C2(C)c2cccnc2)c1 (stereo not given)	none
N#Cc1cccc(CN2CCOC[C@H]2c2ncc(-c3ccc(F)cc3)[nH]2)c1	none
CCCOc1ccc(-c2nn(-c3ccccc3)cc2C2NC(=O)NC(C)=C2C(=O)OC)cc1 (stereo not given)	Pf Dd2 inh 10µM
CCNC(=O)N1CCOc2ccc(CCC(=O)N3CCCCC3c3cccnc3)cc2C1 (stereo not given)	none
CC1CCc2c(sc(NC(=O)CCCOc3ccccc3)c2C(N)=O)C1 (stereo not given)	none
CCc1ccccc1S(=O)(=O)N1CCC(n2cnnc2C2CC2)CC1	none
Cc1ccc(C(=O)N2CCC3(CC2)[C@H](O)C[C@@H]3O)cc1N1CCNC1=O	none
COCCN1C(=O)c2ccccc2C(C(=O)NCc2ccco2)C12CCCCC2 (stereo not given)	none
Cc1cccc(-n2nc(C)c(CCC(=O)N(C)C(C)C)c2Oc2ccc(F)cc2F)c1	none
CC(=O)Nc1cc(-c2cc(C(=O)NCc3cccnc3)c3c(c2)N(C)CCO3)ccn1	none
O=C(CSc1nccn1Cc1ccco1)Nc1cc(C(F)(F)F)ccc1Cl	none
Cc1ncsc1CN1CCCC(c2nc(CCOCC3CCCC3)no2)C1 (stereo not given)	none
C#CCN(C)C(=O)c1onc(-c2ccc(Cl)cc2)c1[C@H](C)O	none
CN(CC(=O)N1CCn2nc(Cc3ccccc3)cc2C1)Cc1ccncc1	none
Cc1ccc(C)c(N2CCN(C(=O)CCS(=O)(=O)c3cc(Br)cc4c3N(C(=O)C3CC3)CC4)CC2)c1	Pf Dd2 inh 11.2µM
CC(C)(C)C1CCc2c(sc(NC(=O)c3cccc(Cl)c3)c2C(N)=O)C1 (stereo not given)	none
CNC(=O)[C@@H]1C[C@@H](O)CN1C1CCN(C(=O)c2cccc(OC)c2)CC1	none
COc1ccccc1N1CCN(C(=O)CC[C@H]2NC(=O)c3ccccc3NC2=O)CC1	none
COc1cccc(S(=O)(=O)N2CCN(C3CCN(CCC(C)C)C3=O)CC2)c1 (stereo not given)	none
COc1ccccc1Cc1nc2ccccc2[nH]c1=O	none
CCN1c2cc(C(=O)Nc3cccc(C#N)c3)ccc2C(=O)N2CCCCCC21 (stereo not given)	none
C#CCN[C@H]1C[C@@H]2c3[nH]c4ccccc4c3C[C@@H](C(=O)OC)N2[C@H](c2ccc(F)cc2)C1	Pf Dd2 inh 13µM
Cc1ccc(NC(=O)CN2C(=O)CCSc3ccccc32)c(C)c1	none
Cc1ccc(NC(=O)N[C@@H]2C=C(C(=O)N[C@H](CC(C)C)C(N)=O)C[C@@H](O)[C@@H]2O)cc1	none
CCSc1nn(CC(=O)Nc2ccc(C(=O)OC)cc2)c(N)c1S(=O)(=O)c1ccc(C)cc1	none
CN(C)CCN(C)CC[C@H]1CN(C(=O)Cc2ccccc2)CC[C@H]1CC(=O)O	none
Cc1nn(C)c(C)c1S(=O)(=O)NC1CCc2nnc(C3CC3)n2CC1 (stereo not given)	none
CN(Cc1ccc(-c2ccccc2)cc1)C(=O)c1cccc(Cl)c1	none
